# Data from PubChem BioAssay (Tox21).
# Activity calls are given as the source filed them. Calls come from the whole dose curve; as a rule, active = well fitted curve in the direction sought with a large enough effect in the repeat runs; inconclusive = weak or mixed curves; inactive = flat fitted curve, though single readings scatter.
# Assay: qHTS assay to test for compound auto fluorescence at 535 nm (green) in HepG2 cells (AID 720675)
# Settings: green autofluorescence 485/535 nm, 1 h; series mostly up to 91.3 µM
# % is set by controls: 0 for no effect and ±100 for the full control effect.
SMILES,outcome,"fluorescence, % of fluorescein control"
CCN(CCO)CCO,inactive,–
C=CCc1cc(OC)c2c(c1)OCO2,inactive,–
CC(C)(C1CCC(O)CC1)C1CCC(O)CC1 (configuration not stated),inactive,–
COc1cccc(C=O)c1,inactive,–
C=CC1(C)OC(=O)N(c2cc(Cl)cc(Cl)c2)C1=O (configuration not stated),inactive,–
CNC(=O)NC(O)C(Cl)(Cl)Cl (configuration not stated),inactive,–
COC(=O)[C@@H](N)CCCN/C(N)=N/[N+](=O)[O-],inactive,–
CC(C)(O)C(Cl)(Cl)Cl,inactive,–
CCCC(C)(COC(N)=O)COC(N)=O,inactive,–
Cc1cc(OC(=O)N(C)C)nn1C(=O)N(C)C,inactive,–
CS(=O)(=O)Cl,inactive,–
NCC1(CC(=O)O)CCCCC1,–,0.0214% [at 18.6 µM] (inactive)
COc1ccccc1OC,inactive,–
[P]#[In],inactive,–
O=C(Cl)/C=C/C(=O)Cl,inactive,–
CCOC(=O)NC(C)(C)Cc1ccc(Cl)cc1,inactive,–
O=c1[nH]oc2c1CCNC2,inactive,–
O=C(Cl)C(Cl)(Cl)Cl,inactive,–
N#CN=C1SCCN1Cc1ccc(Cl)nc1,inactive,–
CN(CCO)CCO,inactive,–
COC(=O)c1ccccc1CS(=O)(=O)NC(=O)Nc1nc(OC)cc(OC)n1,inactive,–
CCOC1Oc2ccc(OS(C)(=O)=O)cc2C1(C)C (configuration not stated),inactive,–
C[N+]1(C)CCCCC1,inactive,–
Cc1ccc(-c2nc3ccc(C)cn3c2CC(=O)N(C)C)cc1,inactive,–
COc1cc(CCN)cc(OC)c1OC,inactive,–
CC(=O)OCC1=C(C(=O)O)N2C(=O)[C@@H](N)[C@H]2SC1,–,0.0248% [at 18.6 µM] (inactive)
O=P(O)(O)c1ccccc1,inactive,–
